Test results from PubChem BioAssay AID588342 (National Center for Advancing Translational Sciences (NCATS), 2011).
Out of some 360,000 compounds screened, about 25,000 (6.9%) were called active. Roughly 9% stayed inconclusive and do not appear here. This is one part of a sample in which actives are shown more often than they occur. A number with no mark means an inactive call. Calls come from the whole dose curve; as a rule, active = well fitted inhibition curve with a large enough effect; inconclusive = small, poorly fitted or top-dose-only effect; inactive = flat fitted curve, though single readings scatter.

biological target: Luciferin 4-monooxygenase (Photinus pyralis) (UniProt P08659); assay: qHTS profiling assay for firefly luciferase inhibitor/activator using purifed enzyme and Km concentrations of substrates (counterscreen for miR-21 project); conditions: purified FLuc, luminescence inhibition; series mostly up to 57.5 µM; activity change, negative = inhibition: at the top concentration; note: nearly all actives have a fitted effect of over 55% in size;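 for activity change, negative = inhibition: plate controls were vehicle for no effect and reference inhibitor for full effect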
Summary of the method: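 Purified P. pyralis luciferase (10nM final) with 10uM D-luciferin and 10uM ATP (Km levels) in 50mM Tris acetate pH 7.5, 10mM Mg acetate, 0.01% Tween-20, 0.05% BSA; qHTS 6-point titration, ~60 µM downward; luminescence read.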
Potency is the fitted concentration of half-maximal effect.

Chain of Luciferin 4-monooxygenase (Photinus pyralis) (P08659 whole entry, looked up): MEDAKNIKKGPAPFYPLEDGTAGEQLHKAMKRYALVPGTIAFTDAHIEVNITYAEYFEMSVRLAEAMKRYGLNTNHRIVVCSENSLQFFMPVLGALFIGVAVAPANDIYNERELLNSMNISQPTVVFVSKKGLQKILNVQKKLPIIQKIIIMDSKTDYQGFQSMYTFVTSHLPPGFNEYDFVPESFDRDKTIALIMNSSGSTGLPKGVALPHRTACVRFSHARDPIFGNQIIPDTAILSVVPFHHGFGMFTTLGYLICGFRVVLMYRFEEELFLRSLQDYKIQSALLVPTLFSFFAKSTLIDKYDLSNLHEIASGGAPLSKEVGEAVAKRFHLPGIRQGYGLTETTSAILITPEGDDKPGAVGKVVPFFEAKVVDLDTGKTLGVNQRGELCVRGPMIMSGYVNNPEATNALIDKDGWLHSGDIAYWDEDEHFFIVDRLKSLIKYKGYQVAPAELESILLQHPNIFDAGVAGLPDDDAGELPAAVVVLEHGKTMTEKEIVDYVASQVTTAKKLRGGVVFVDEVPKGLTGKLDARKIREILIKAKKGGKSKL

| SMILES | activity change, negative = inhibition [%] | Potency |
| --- | --- | --- |
| COc1cc2sc(C)nc2cc1C | -2.95 |  |
| Cn1ccc2cc(S(=O)(=O)N3CCCC(C(=O)NCc4ccccc4F)C3)ccc21 (centres undefined) | -5.38 |  |
| CCC(CC)C(=O)N1CCc2cc(OC)c(OC)cc2C1COc1ccc(F)cc1 (centres undefined) | -4.53 |  |
| COc1ccc(Cn2ccnc2SCC(=O)Nc2ccc3c(c2)OCO3)cc1 | -1.75 |  |
| COc1ccc(OC)c(-c2csc(-c3c(N)c(C(=O)c4ccccc4)n4ccccc34)n2)c1 | 0.147 |  |
| COc1cc(OC)cc(C(=O)Nc2c(C(=O)Nc3ccc(F)cc3)oc3ccccc23)c1 |  | 2.69 µM (active) |
| Cc1cnc(NC(=O)C2CCCC2)s1 | -1.27 |  |
| Cc1ccc(-c2cn3c(n2)sc2cc(C(=O)NCc4cccs4)ccc23)c(C)c1 | 0.0935 |  |
| COc1ccccc1N1CCN(C2C(=O)c3ccccc3N2C(C)=O)CC1 (centres undefined) | -18 |  |
| Cc1ccc(C(=O)Nc2ccc(C)c(S(=O)(=O)N(C)C)c2)s1 |  | 1.9 µM (active) |
| Cc1ccc(S(=O)(=O)N2CC(O)C[C@H]2C(=O)OCC(=O)Nc2ccc(N3CCOCC3)cc2)cc1C (some centres undefined) | -11.1 |  |
| O=S(=O)(NC1CCN(S(=O)(=O)c2ccc3c(c2)OCCO3)CC1)c1c(F)cccc1F | -2.54 |  |
| CCCCS(=O)(=O)c1oc(-c2cccs2)nc1S(=O)(=O)c1ccccc1 | -0.854 |  |
| O=C(CSc1ccc(-c2ccco2)nn1)Nc1cccc(F)c1 |  | 12 µM (active) |
| O=C(NCc1cccc(CNC(=O)Nc2cccc(O)c2)c1)Nc1cccc(O)c1 | -18.1 |  |
| CN(C)c1cc(N)c2ccccc2n1 (tested in a mixture with another compound) | -2.37 |  |
| CCn1cc(C(=O)NCCc2ccccc2)c(=O)c2cc(S(=O)(=O)N3CCCCCC3)ccc21 | -6.86 |  |
| Cc1ccc2c(=O)cc(C(=O)Nc3sc4c(c3C(=O)NCc3cccnc3)CCCC4)oc2c1 | -3.36 |  |
| O=C(Nc1sc2c(c1-c1nc3ccccc3[nH]1)CCCC2)C1CC1 | -7.46 |  |
| Cc1ccc2cccc(NC(=O)c3ccc(OC(C)C)cc3)c2n1 | -6.74 |  |
| C/C(Cc1ccccc1)=N\NC(=O)CNC(=O)c1ccc2c(c1)OCCO2 | -18 |  |
| COc1ccc(-c2noc(-c3cccc(OC)c3OC)n2)cc1OC |  | 2.39 µM (active) |
| CCc1cc2c(cc(C(=O)OC)n2Cc2nc(-c3ccc(C)cc3)oc2C)s1 | 4.94 |  |
| CCOc1cc(C2c3c(-c4ccc(Br)cc4)n[nH]c3C(=O)N2c2ccc(Cl)cc2)ccc1O (centres undefined) | 18.5 |  |
| Cn1cc(CN2CCCCC2c2ccccn2)c(-c2ccc3c(c2)OCCO3)n1 (centres undefined) | 0.917 |  |
| CCN(CC(=O)Nc1ccc(NC(C)=O)cc1)C(=O)CSC(=S)N1CCCC1 | -0.101 |  |
| CCCOc1ccc(C(=O)Nc2ccc3oc(-c4cccc(Cl)c4Cl)nc3c2)cc1 | -4.27 |  |
| O=C(Nc1ccccn1)C1CCN(S(=O)(=O)c2ccccc2)CC1 |  | 23.9 µM (active) |
| O=C1NC(Nc2nc3ccccc3s2)(C(F)(F)F)C(=O)N1C1CCCCC1 (centres undefined) | 0.553 |  |
